This experiment relates to VDR:RXRa (NR concentration 270 nM, RXRa partner concentration 90 nM). Kind of experiment: PBM binding z-score (relative to random genomic background probes); higher = stronger binding; sequences stand for … in GC…GCGATTGACAGCGTAGAATGAAGG
The procedure: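 Protein-binding microarray (Agilent 4x180K custom design, double-stranded 60-nt probes: 5' GC cap, 34-nt variable region, 24-nt constant primer region; full probe sequence given). Purified or IVT nuclear receptor:RXRα heterodimers (3:1 NR:RXRα, mostly 270:90 nM) or homodimers were incubated for 1 h in PBS with 2% milk and no ligand, then detected with Alexa488 antibodies. Fluorescence from o1-orientation probes (~5 replicates averaged) was converted to z-scores against 500 random hg19 background probes. Variable regions are seed direct-repeat (DR0–DR5) sites, all their single-nucleotide variants and half-site ablations.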
GTACCAAGGTGAATAGGTCTTTGATGAGTAGGCG registered a PBM binding z-score of 0.495.
Next, TCTAGCAAGCCAGAGGGTCACTCAAGAGGTACGG: 1.32; GCTGCTAGGTCAACTGATGGTCAGCCAAAGCTCG: 1.58; CGAACTAGATCAAGGACAGTGAATCTCCGCACGC: -0.37.
The result for CCTCGGAGGACAGAAGGTCAGAGCTGTCCGCTTT reads 1.02.
Next, ATCGAAAGGTCGTGAGCTGAGTATACAGAAAGGC: 2.95; CGAACTAGCTCAGAACAGGACAGTGAAGGATGAT: -0.427; CCTGCTAGGTTAATGGTCAGCTAAAGCAGCTCGC: -0.293.
For GATACAGGGTCACCTAGAGGCCAGAGTATGGAAA, the PBM binding z-score was 4.76.
The result for GCTATTAGTTGAAAGGGCATCCGAATGATTCTCG reads 0.499; that for CCTATTAGTTGACCATAAGGGCAAACGAAGCTCG, 0.834; that for GGAACGAGGGCCAGTTGATAGCAGAGTTTGATGG, -0.702.
Next, GCTCGGAGGGCAAGGTCAGAGCTTTGTCCGTAGA: 1.72.
Consider CGAACTAGGTCAAGGACAGTGAGTCTCCGCACGC, for which the PBM binding z-score is 1.16.
The result for AATAGAGGGTCATCGTAGGCCAGAGTACGCACAG reads 4.64.
Turning to ATCTCTCGGTAACAAGTTCAGTGAAAGAGAGGAC, the PBM binding z-score is 1.62.
The result for TCATATATGTAATACAGGTGAAAGTCGGCATCTA reads 0.899; that for AGAATGAGGTTACCAAAGATCAGGGATACGCTTG, 1.39; that for TCTTGTTGGTCAAAGGTCACACACTCGAAATGCG, 5.23.
In turn, GCGACTGGGGCATCAGCAGGTGACCATAACTTAA had a PBM binding z-score of -0.635.
Next, ATCTCTAGGTAAAAGTTCAGTGGATCCCGAGGAT: 1.21; TCTTATAGATCAGCAGGTTAAGAAAGCTGGCCAA: 0.455.
The result for CCTACTGGGCCAAAAAGGTGATTGATGCCGATAA reads -0.0906; that for ATACCTAGGTGATCGTGAGGTCGTTGATACTAAC, 2.66.
Next, AGAATGAGGTTATACCTAGATCAGGGAAGAAAGT: 1.11; CGAACTAGGTCATCGACAGGACAGTGAATAGTAA: 2.57; GCGACTGGGGCATCAGGAGGTTACCATAACTTAA: 0.558.
In turn, AGAATGAGGTTAAGATCAGGTAAACAGAATACAT gave a PBM binding z-score of 1.49.
The result for TTACCAAGGTGAAACGTCGTTGATGCACGCCTTG reads -0.243; that for CATGCAGGGTCAGCTAGGCCAGAGTAGGGACGGC, 3.97.
Next, AATTCAGGGTCATCGTAGGCCAGAGTACGCACAG: 5.7.
The result for CCGAGTGGGGCATAAGGTTACCATAAGCCAGCCC reads 0.143.
AATACAGGGTCACTAGGCCAGACTAGGTACGAAT came in with a PBM binding z-score of 4.22.
Sequence TATACAGGGTCAAAGGCCAGAGGACGAATGTCGA yielded a PBM binding z-score of 4.73.
Next, TAGCCTAGGTCAATGGGCCAGTATAGTACGCATC: 1.1.
Next, AGTCAAAGTTCACTTGGTAACGTAAGATTCAGCT: 4.07.
The result for TCTTGTAGATCAACAGGAGGTTAAGGAAGATCGA reads 0.488.
As for CCTACTAGGCCAAAGGTCATTGATTCCAATGCTC, the PBM binding z-score came out at 5.12.
The sequence TCTTGTAGATCAAAGGTTGAGAAAGCCGAAGCCT showed a PBM binding z-score of 0.408.
Take CCTACTGGGCCAAGGGTCATTGATTCCAATGCTC: the PBM binding z-score stood at 3.45.

The record behind these values is the supplement of paper PMC6555819.
